Test results reported in PubChem BioAssay AID1159580 (chemical genetic matrix, 2015).
“And” between values parts separate entries of the source, which are not always exact repeats. Equal values may be shown once. Among all 5,500 compounds or so, about 2,000 (36%) were called active. Not shown: some 18% with an inconclusive outcome. No stated cut-off is given here; in the data, active means normalized growth mostly below about 0.91 (no sharp cut-off); inconclusive means no clear call, values can overlap the other calls; inactive means mostly above about 0.92. The list shows a part of the results.

Experiment: chemical genetic growth profiling, strain panel (AID 1159580);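 further: tested at 20 µM; growth read once vehicle control cultures reached saturation at 30 °C; 1 = growth at the plate median or of vehicle wells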
Settings: S. cerevisiae deletion strains, growth OD

Measured: normalized growth

COc1cc2c(cc1OC)[C@@]13CCN4CC5=CCOC6CC(=O)N2C1[C@H]6[C@H]5C[C@H]43 (stereo partly drawn)
inactive: locus YAL013W, strain DEP1, stronger effect = lower value 1.02 | locus YAL021C, strain ccr4, stronger effect = lower value 0.983 | locus YAL026C, strain drs2, stronger effect = lower value 0.998 | locus YAL030W, strain snc1, stronger effect = lower value 1 | locus YBL061C, strain skt5, stronger effect = lower value 0.994 | locus YBR009C, strain hhf1, stronger effect = lower value 0.994 | locus YBR021W, strain FUR4, stronger effect = lower value 0.985 | locus YBR023C, strain chs3, stronger effect = lower value 0.989 | locus YBR171W, strain sec66, stronger effect = lower value 0.99 | locus YBR229C, strain ROT2, stronger effect = lower value 1.01 | locus YBR231C, strain swc5, stronger effect = lower value 0.979 | locus YBR279W, strain paf1, stronger effect = lower value 0.993 | locus YCL011C, strain gbp2, stronger effect = lower value 0.988 | locus YCL016C, strain dcc1, stronger effect = lower value 0.986 | locus YCL029C, strain bik1, stronger effect = lower value 1.01 | locus YCL061C, strain MRC1, stronger effect = lower value 0.988 | locus YCL069W, strain vba3, stronger effect = lower value 0.995 | locus YCR088W, strain abp1, stronger effect = lower value 0.994 | locus YDL005C, strain med2, stronger effect = lower value 0.988 | locus YDL035C, strain GPR1, stronger effect = lower value 1.03 | locus YDL040C, strain nat1, stronger effect = lower value 0.983 | locus YDL074C, strain BRE1, stronger effect = lower value 1.03 | locus YDL101C, strain DUN1, stronger effect = lower value 1.02 | locus YDL185W, strain tfp1, stronger effect = lower value 1 | locus YDL192W, strain arf1, stronger effect = lower value 1.01 | locus YDR001C, strain nth1, stronger effect = lower value 0.997 | locus YDR069C, strain doa4, stronger effect = lower value 1 | locus YDR101C, strain arx1, stronger effect = lower value 0.997 | locus YDR137W, strain rgp1, stronger effect = lower value 1 | locus YDR150W, strain NUM1, stronger effect = lower value 1.02 | locus YDR159W, strain sac3, stronger effect = lower value 0.977 | locus YDR162C, strain NBP2, stronger effect = lower value 1.02 | locus YDR195W, strain ref2 0.927 | locus YDR297W, strain sur2, stronger effect = lower value 0.996 | locus YDR318W, strain mcm21, stronger effect = lower value 1.02 | locus YDR334W, strain swr1, stronger effect = lower value 0.986 | locus YDR335W, strain msn5, stronger effect = lower value 0.996 | locus YDR388W, stronger effect = lower value 0.994 | locus YDR392W, strain spt3, stronger effect = lower value 0.999 | locus YDR502C, strain sam2, stronger effect = lower value 1.03 | locus YEL003W, strain gim4, stronger effect = lower value 0.997 | locus YEL037C, strain rad23, stronger effect = lower value 0.989 | locus YEL061C, strain CIN8 (second series), stronger effect = lower value 0.986 | locus YEL061C, strain CIN8, stronger effect = lower value 1.01 | locus YER015W, strain faa2, stronger effect = lower value 0.989 | locus YER016W, strain bim1, stronger effect = lower value 0.989 | locus YER110C, stronger effect = lower value 0.997 | locus YER111C, strain swi4, stronger effect = lower value 0.971 | locus YER155C, strain BEM2 (second series), stronger effect = lower value 0.993 | locus YER155C, strain BEM2, stronger effect = lower value 1.01 | locus YER167W, strain BCK2, stronger effect = lower value 1 | locus YFR010W, strain ubp6, stronger effect = lower value 0.999 | locus YGL078C, strain dbp3, stronger effect = lower value 1.01 | locus YGL086W, strain mad1, stronger effect = lower value 1 | locus YGL167C, strain pmr1, stronger effect = lower value 0.988 | locus YGL173C, strain kem1, stronger effect = lower value 0.982 | locus YGL227W, strain vid30, stronger effect = lower value 0.984 | locus YGL240W, strain doc1, stronger effect = lower value 0.979 | locus YGL248W, strain PDE1, stronger effect = lower value 1.01 | locus YGL253W, strain hxk2, stronger effect = lower value 0.988 | locus YGR078C, strain PAC10, stronger effect = lower value 1.02 | locus YGR135W, strain pre9, stronger effect = lower value 1.01 | locus YGR229C, strain SMI1, stronger effect = lower value 1.04 | locus YGR252W, strain gcn5, stronger effect = lower value 0.994 | locus YHR013C, strain ard1, stronger effect = lower value 0.964 | locus YHR027C, strain rpn1, stronger effect = lower value 0.987 | locus YHR030C, strain SLT2, stronger effect = lower value 1.02 and 1.01 | locus YHR079C, strain IRE1 (second series), stronger effect = lower value 0.996 | locus YHR079C, strain IRE1, stronger effect = lower value 1.09 | locus YHR094C, strain hxt1, stronger effect = lower value 0.977 | locus YHR129C, strain ARP1, stronger effect = lower value 1.02 | locus YHR142W, strain chs7, stronger effect = lower value 0.99 | locus YHR200W, strain rpn10, stronger effect = lower value 0.99 | locus YIL066C, strain RNR3, stronger effect = lower value 1.02 | locus YIL073C, strain SPO22, stronger effect = lower value 1.02 | locus YIL125W, strain kgd1, stronger effect = lower value 1 | locus YIR030C, strain dcg1, stronger effect = lower value 0.996 | locus YJL092W, strain hpr5, stronger effect = lower value 0.984 | locus YJL095W, strain BCK1 (second series), stronger effect = lower value 0.984 | locus YJL095W, strain BCK1, stronger effect = lower value 1.02 and 0.999 | locus YJL115W, strain asf1, stronger effect = lower value 0.993 | locus YJL129C, strain trk1, stronger effect = lower value 0.99 | locus YJL134W, strain LCB3, stronger effect = lower value 1.01 | locus YJL154C, strain vps35, stronger effect = lower value 0.986 | locus YJL164C, strain tpk1, stronger effect = lower value 1.01 | locus YJL166W, strain qcr8, stronger effect = lower value 0.996 | locus YJL168C, strain set2, stronger effect = lower value 1 | locus YJL187C, strain SWE1 (second series), stronger effect = lower value 1.02 | locus YJL187C, strain SWE1, stronger effect = lower value 0.996 | locus YJR043C, strain POL32, stronger effect = lower value 1.04 | locus YJR066W, strain TOR1, stronger effect = lower value 0.973 | locus YJR075W, strain HOC1, stronger effect = lower value 1.02 | locus YKL009W, strain mrt4, stronger effect = lower value 1.04 | locus YKL068W, stronger effect = lower value 0.995 | locus YKL085W, strain MDH1 (second series), stronger effect = lower value 1 | locus YKL085W, strain MDH1, stronger effect = lower value 1 | locus YKL160W, strain elf1, stronger effect = lower value 0.98 | locus YKR001C, strain vps1, stronger effect = lower value 1.01 | locus YKR026C, strain gcn3, stronger effect = lower value 0.991 | locus YKR091W, strain srl3, stronger effect = lower value 0.994 | locus YLL001W, strain dnm1, stronger effect = lower value 0.989 | locus YLL026W, stronger effect = lower value 0.99 | locus YLL041C, strain sdh2, stronger effect = lower value 0.995 | locus YLR027C, strain aat2, stronger effect = lower value 0.996 | locus YLR039C, strain RIC1, stronger effect = lower value 1.04 | locus YLR058C, strain SHM2, stronger effect = lower value 1.02 | locus YLR102C, strain apc9, stronger effect = lower value 0.997 | locus YLR113W, strain HOG1, stronger effect = lower value 0.991 | locus YLR221C, strain rsa3, stronger effect = lower value 0.997 | locus YLR258W, strain gsy2, stronger effect = lower value 0.99 | locus YLR262C, strain YPT6 (second series), stronger effect = lower value 0.988 | locus YLR262C, strain YPT6, stronger effect = lower value 1.05 | locus YLR268W, strain sec22, stronger effect = lower value 1 | locus YLR320W, strain mms22, stronger effect = lower value 0.982 | locus YLR330W, strain CHS5, stronger effect = lower value 1.01 | locus YLR342W, strain FKS1 (second series), stronger effect = lower value 1.02 | locus YLR342W, strain FKS1, stronger effect = lower value 0.989 | locus YLR357W, strain rsc2, stronger effect = lower value 0.983 | locus YLR370C, strain arc18, stronger effect = lower value 0.991 | locus YLR371W, strain rom2, stronger effect = lower value 0.993 | locus YLR384C, strain iki3, stronger effect = lower value 0.995 | locus YLR418C, strain cdc73, stronger effect = lower value 1.01 | locus YML016C, strain PPZ1, stronger effect = lower value 1.01 | locus YML032C, strain rad52, stronger effect = lower value 1.01 | locus YML120C, strain ndi1, stronger effect = lower value 0.981 | locus YML124C, strain tub3, stronger effect = lower value 1 | locus YMR058W, strain fet3, stronger effect = lower value 0.986 | locus YMR078C, strain ctf18, stronger effect = lower value 1 | locus YMR125W, strain sto1, stronger effect = lower value 0.992 | locus YMR129W, stronger effect = lower value 0.997 | locus YMR205C, strain PFK2, stronger effect = lower value 0.973 | locus YMR223W, strain ubp8, stronger effect = lower value 1 | locus YMR231W, strain pep5, stronger effect = lower value 0.995 | locus YMR307W, strain GAS1, stronger effect = lower value 1.05 | locus YNL067W, strain RPL9B, stronger effect = lower value 1.01 | locus YNL071W, strain lat1, stronger effect = lower value 0.997 | locus YNL128W, strain TEP1, stronger effect = lower value 1.03 | locus YNL153C, strain GIM3, stronger effect = lower value 1.02 | locus YNL183C, strain NPR1, stronger effect = lower value 0.968 | locus YNL209W, strain ssb2, stronger effect = lower value 1 | locus YNL233W, strain BNI4, stronger effect = lower value 1.01 | locus YNL248C, strain rpa49, stronger effect = lower value 0.992 | locus YNL250W, strain rad50, stronger effect = lower value 1 | locus YNL271C, strain bni1, stronger effect = lower value 1.01 | locus YNL298W, strain CLA4, stronger effect = lower value 1.01 | locus YNL307C, strain MCK1, stronger effect = lower value 0.996 | locus YNL322C, strain KRE1 (second series), stronger effect = lower value 0.982 | locus YNL322C, strain KRE1, stronger effect = lower value 1.01 | locus YNR049C, strain mso1, stronger effect = lower value 0.989 | locus YNR052C, strain pop2, stronger effect = lower value 0.995 | locus YOL012C, strain htz1 1.21 | locus YOL147C, strain pex11, stronger effect = lower value 0.993 | locus YOR001W, strain rrp6, stronger effect = lower value 0.994 | locus YOR061W, strain CKA2, stronger effect = lower value 1.01 | locus YOR069W, strain VPS5, stronger effect = lower value 1.02 | locus YOR070C, strain gyp1, stronger effect = lower value 0.998 | locus YOR080W, strain dia2, stronger effect = lower value 0.986 | locus YOR083W, strain WHI5, stronger effect = lower value 0.993 | locus YOR106W, strain vam3, stronger effect = lower value 0.997 | locus YOR136W, strain idh2, stronger effect = lower value 0.991 | locus YOR144C, strain elg1, stronger effect = lower value 0.997 | locus YOR184W, strain ser1, stronger effect = lower value 1.02 | locus YOR231W, strain MKK1, stronger effect = lower value 1 | locus YOR265W, strain rbl2, stronger effect = lower value 0.991 | locus YOR270C, strain vph1, stronger effect = lower value 1 | locus YOR290C, strain snf2, stronger effect = lower value 0.99 | locus YOR316C, strain cot1, stronger effect = lower value 0.995 | locus YPL051W, strain arl3, stronger effect = lower value 0.997 | locus YPL055C, strain LGE1, stronger effect = lower value 1.03 | locus YPL078C, strain atp4, stronger effect = lower value 0.988 | locus YPL106C, strain sse1, stronger effect = lower value 0.971 | locus YPL240C, strain hsp82, stronger effect = lower value 0.988 | locus YPL256C, strain CLN2, stronger effect = lower value 0.979 | locus YPR119W, strain clb2, stronger effect = lower value 1 | locus YPR141C, strain kar3, stronger effect = lower value 0.998 | locus YPR163C, strain tif3, stronger effect = lower value 1.01 | locus YPR167C, strain met16, stronger effect = lower value 1.01 | strain wtn01, stronger effect = lower value 1
